From PubChem BioAssay (EPA / NIEHS) come the findings set out here.

Each structure is given as a SMILES string. Inconclusive results are not listed. The source made the active and inactive calls. The calls were made as follows, unless noted: active = hit-call score of the fitted dose curve at least 0.9, where 1 is the maximum; inconclusive = response in the unintended direction; inactive = score below 0.9.

Tested on in one assay: not listed separately
In words: CCTE_Mundy_HCI_iCellGluta_NOG_NeuronCount: CCTE's Neurite Outgrowth Assay in iCellGluta cells for Neuron Count, Mundy Lab (AID 2284340).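 Also: cells fixed about 48 h after compound addition.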 The method, then:
CCTE_Mundy_HCI_iCellGluta_NOG is a multiplexed, cell-based-readout assay that uses iCell GlutaNeurons from FUJIFILM Cellular Dynamics, Inc. (FCDI), human glutamatergic enriched neurons derived from induced pluripotent stem (iPS) cells, with measurements taken at 50.33 hours after chemical dosing in a microplate: 96-well plate.CCTE_Mundy_HCI_iCellGluta_NOG_NeuronCount is one of four components of the CCTE_Mundy_HCI_iCellGluta_NOG assay. It measures cell viability related to number of neurons using High Content Imaging of fluorescently labelled markers.Data from the assay component CCTE_Mundy_HCI_iCellGluta_NOG_NeuronCount was analyzed at the endpoint CCTE_Mundy_HCI_iCellGluta_NOG_NeuronCount in the positive analysis fitting direction relative to DMSO as the negative control and baseline of activity. Using a type of viability reporter, loss-of-signal activity can be used to understand developmental effects.
Exposure starts 2 hours post-plating by adding 10 ul of the working solution to 90 ul of media in the wells for a 1/10 dilution. Forty-eight hours after chemical treatment cells are fixed by direct addition of 100 ul of warm (37C) Dulbecco's phosphate buffered saline (DPBS) fixative solution containing 8% paraformaldehyde, 8% sucrose, and 0.1% of 3 mg/ml Hoechst 33342 into each well. Primary antibodies are prepared by dilution in Immunocytochemical Staining Buffer (ISB), 10X Dulbecco's PBS, 0.1% Saponin, 5% Bovine Serum Albumin, 0.5% NaN3 (Sodium Azide) and betaIII-tubulin (rabbit anti-betaIII-tubulin, 1:800) followed by Alexa Fluor-488 secondary (1:500) to label neuronal cell bodies and neurites. A Cellomics ArrayScan VTi HCS Reader is used for automated image acquisition and analysis of neurite outgrowth.
On to `O=C(O)C(F)(F)OC(F)(F)C(F)(F)OC(F)(F)C(=O)O`, for which the result was inactive.
Turning to `FC(F)(F)C(F)(C(F)(F)F)C(F)(F)C(F)(F)CC1CO1` (stereo unspecified), the result was inactive.
As to `CCOP(=S)(OCC)SCSCC`, the compound was classed as inactive.
Take `O=C(O)C(F)(F)OC(F)(F)C(F)(F)OC(F)(F)F`: the result was inactive.
For orientation: AC50 means the midpoint of the concentration-response curve, whichever way the signal moves. Regarding `CO/N=C(/C(=O)OC)c1ccccc1COc1ccccc1C`, the concentration at half-maximal activity (AC50) is 31.4 µM (active).
In the case of `OCC(F)(F)OC(F)(F)C(F)(F)OC(F)(F)C(F)(F)OC(F)(F)F`, the compound was classed as inactive.
On to `O=C(O)C=CC(F)(C(F)(F)F)C(F)(F)F`, for which the call was inactive.
Same read-out and setting: the same measure for `O=C(O)C(F)(OC(F)(F)C(F)(F)C(F)(F)F)C(F)(F)F` (stereo unspecified): “inactive”; for `CCOc1ccc(C(C)(C)COCc2cccc(Oc3ccccc3)c2)cc1`: “inactive”.

Tested on in the next assay: not listed separately
The assay can be described thus: CCTE_Mundy_HCI_iCellGluta_NOG_NeuriteCount: CCTE's Neurite Outgrowth Assay in iCellGluta cells for Neurite Count, Mundy Lab (AID 2284342).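 Also: chemical exposure about 48 hours starting 2 hours after plating.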
On to `O=C(O)C(F)(F)OC(F)(F)C(F)(F)OC(F)(F)C(=O)O`, for which the result was inactive.
As to `C=CC(=O)OCC(F)(F)C(F)F`, the call was inactive.
On the same count and under the same terms, as for `FC(F)(F)C(F)(C(F)(F)F)C(F)(F)C(F)(F)CC1CO1` (stereo unspecified), the entry is “inactive”; as for `CCOP(=S)(OCC)SCSCC`, “inactive”.
For the compound `O=C(O)C(F)(F)OC(F)(F)C(F)(F)OC(F)(F)F`, the result was inactive.
Consider `CO/N=C(/C(=O)OC)c1ccccc1COc1ccccc1C`, for which the AC50 was 28.7 µM (active).
For the compound `OCC(F)(F)OC(F)(F)C(F)(F)OC(F)(F)C(F)(F)OC(F)(F)F`, the compound was called inactive.
With `O=C(O)C=CC(F)(C(F)(F)F)C(F)(F)F`, the compound was called inactive.
Consider `O=C(O)C(F)(OC(F)(F)C(F)(F)C(F)(F)F)C(F)(F)F` (stereo unspecified), for which the result was inactive.
For `CCOc1ccc(C(C)(C)COCc2cccc(Oc3ccccc3)c2)cc1`, the compound was classed as inactive.

In a further assay the test system is SERPINA7 (gene 6906). In words: CCTE_GLTED_hTBG: CCTE's human Thyroxine-binding Globulin (TBG) Inhibition Assay, Great Lakes Toxicology and Ecology Division (GLTED) Lab (AID 2284343).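 Also: active chemicals lower fluorescence versus DMSO baseline by displacing probe.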 The procedure, abridged:
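Human TBG incubated 2 h with test chemical; displacement of ANSA probe read by fluorescence, 380 nm excitation/475 nm emission. Loss of signal relative to DMSO.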
For `c1ccc(OP(Oc2ccccc2)Oc2ccccc2)cc1`, the outcome was inactive.
For the compound `CCCN(CCC)c1c([N+](=O)[O-])cc(C(C)C)cc1[N+](=O)[O-]`, the AC50 was 11.7 µM (active).
As to `CCCCc1ccc(O)cc1`, the AC50 was 63 µM (active).
For the compound `CCCCCCCc1ccc(O)cc1`, the AC50 was 18.5 µM (active).
For `CCOP(=S)(Oc1ccc([N+](=O)[O-])cc1)c1ccccc1` (stereo unspecified), the half-maximal activity concentration (AC50) is 1.84 µM (active).
In the case of `CCCCC(CC)COP(=O)(Oc1ccccc1)Oc1ccccc1` (stereo unspecified), the AC50 was 4.21 µM (active).
Turning to `COC(=O)C(F)(F)C(F)(F)OC(F)(C(F)(F)F)C(F)(F)OC(F)=C(F)F` (stereo unspecified), the AC50 is 22.3 µM (active).
The same measure, in the same setting: as for `CCOP(=S)(OCC)SCSCC`, the figure is 24.7 µM (active); as for `CO/N=C(/C(=O)OC)c1ccccc1COc1ccccc1C`, 34.2 µM (active).
For the compound `CCOc1ccc(C(C)(C)COCc2cccc(Oc3ccccc3)c2)cc1`, the result was inactive.
Turning to `O=[N+]([O-])c1ccc(Cl)c(Cl)c1`, the result was inactive.
As to `O=P(Oc1ccccc1)(Oc1ccccc1)Oc1ccccc1`, the AC50 is 3.18 µM (active).
Regarding `OCC(F)(F)OC(F)(F)C(F)(F)OC(F)(F)C(F)(F)OC(F)(F)CO`, the AC50 is 44.1 µM (active).
As for `CCC(C)(C)c1ccc(O)cc1`, the half-maximal activity concentration (AC50) is 50 µM (active).

Tested on in another assay: not listed separately
In words: Tanguay_ZF_120hpf_MO24: Oregon State University Tanguay Lab 24 Hour Post-fertilization zebrafish Assay for Mortality (AID 2284389; active = hit-call score of the fitted dose curve at least 0.9, where 1 is the maximum; inactive = score below 0.9). The procedure, abridged: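 Dechorionated wild-type zebrafish embryos, 1 per well, statically exposed from 6 hpf at 28C, 0.64% DMSO final. Mortality scored as binary present/absent at 24 hpf by brightfield microscopy, relative to DMSO.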
On to `O=C(O)C(F)(F)OC(F)(F)C(F)(F)OC(F)(F)C(=O)O`, for which the compound was called inactive.
On the same count and under the same terms, as for `C=CC(=O)OCC(F)(F)C(F)F`, the entry is “inactive”; as for `FC(F)(F)C(F)(C(F)(F)F)C(F)(F)C(F)(F)CC1CO1` (stereo unspecified), “inactive”.
`COC(=O)C(F)(F)C(F)(F)OC(F)(C(F)(F)F)C(F)(F)OC(F)=C(F)F` (stereo unspecified): the AC50 was 21.4 µM (active).
For the compound `OCC(F)(F)OC(F)(F)C(F)(F)OC(F)(F)CO`, the compound was classed as inactive.
Take `CC(O)C(F)(F)C(F)(F)F` (stereo unspecified): the result was inactive.
Turning to `O=S(=O)(F)C(F)(F)C(F)(F)C(F)(F)C(F)(F)C(F)(F)C(F)(F)C(F)(F)C(F)(F)F`, the compound was classed as inactive.
The same measure, in the same setting: the same measure for `O=C(O)C(F)(F)OC(F)(F)C(F)(F)OC(F)(F)F`: “inactive”.
On to `OCC(F)(F)OC(F)(F)C(F)(F)OC(F)(F)C(F)(F)OC(F)(F)F`, for which the compound was called inactive.
`O=C(O)C=CC(F)(C(F)(F)F)C(F)(F)F`: the call was inactive.
As for `O=C(O)C(F)(OC(F)(F)C(F)(F)C(F)(F)F)C(F)(F)F` (stereo unspecified), the call was inactive.
In the case of `NC(=O)C(F)(F)C(F)(F)F`, the result was inactive.
Regarding `O=C(O)C(F)(F)C(F)(F)C(=O)O`, the call was inactive.
Take `OCC(F)(F)OC(F)(F)C(F)(F)OC(F)(F)C(F)(F)OC(F)(F)CO`: the AC50 is 64.9 µM (active).

Tested on in a further assay: not listed separately
In words: Tanguay_ZF_120hpf_DP24: Oregon State University Tanguay Lab 24 Hour Post-fertilization zebrafish Assay for Delayed Development (AID 2284390; active = hit-call score of the fitted dose curve at least 0.9, where 1 is the maximum; inactive = score below 0.9). The procedure, abridged: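 Dechorionated 5D wild-type zebrafish embryos exposed statically from 6 hpf, one per well, 0.64% DMSO final, 28 C, sealed and dark. Developmental progression scored at 24 hpf by brightfield as binary present/absent; dead embryos excluded.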
Take `O=C(O)C(F)(F)OC(F)(F)C(F)(F)OC(F)(F)C(=O)O`: the compound was called inactive.
`C=CC(=O)OCC(F)(F)C(F)F`: the half-maximal activity concentration (AC50) was 45.3 µM (active).
Turning to `FC(F)(F)C(F)(C(F)(F)F)C(F)(F)C(F)(F)CC1CO1` (stereo unspecified), the compound was called inactive.
`COC(=O)C(F)(F)C(F)(F)OC(F)(C(F)(F)F)C(F)(F)OC(F)=C(F)F` (stereo unspecified): the call was inactive.
The same measure, in the same setting: as for `OCC(F)(F)OC(F)(F)C(F)(F)OC(F)(F)CO`, the entry is “inactive”.
For the compound `CC(O)C(F)(F)C(F)(F)F` (stereo unspecified), the result was inactive.
The same measure, in the same setting: as for `O=S(=O)(F)C(F)(F)C(F)(F)C(F)(F)C(F)(F)C(F)(F)C(F)(F)C(F)(F)C(F)(F)F`, the entry is “inactive”; as for `O=C(O)C(F)(F)OC(F)(F)C(F)(F)OC(F)(F)F`, “inactive”; as for `OCC(F)(F)OC(F)(F)C(F)(F)OC(F)(F)C(F)(F)OC(F)(F)F`, “inactive”.
For `O=C(O)C=CC(F)(C(F)(F)F)C(F)(F)F`, the compound was called inactive.
On the same count and under the same terms, as for `O=C(O)C(F)(OC(F)(F)C(F)(F)C(F)(F)F)C(F)(F)F` (stereo unspecified), the entry is “inactive”; as for `NC(=O)C(F)(F)C(F)(F)F`, “inactive”; as for `O=C(O)C(F)(F)C(F)(F)C(=O)O`, “inactive”.
Regarding `OCC(F)(F)OC(F)(F)C(F)(F)OC(F)(F)C(F)(F)OC(F)(F)CO`, the AC50 was 33.3 µM (active).
